Our source for the outcome and AC50 values is PubChem BioAssay (EPA / NIEHS).

Records with an inconclusive call do not appear. Calls of active or inactive are those of the source. The calls were made as follows, unless noted: active = hit-call score of the fitted dose curve at least 0.9, where 1 is the maximum; inconclusive = response in the unintended direction; inactive = score below 0.9.

The nature of experiment [1]: ATG_TGFb_CIS: Attagene CIS-FACTORIAL HepG2 Assay for human Transforming Growth Factor (TGF) (AID 2282967; active = hit-call score of the fitted dose curve at least 0.9, where 1 is the maximum; inactive = score below 0.9). The settings on record: HepG2 Attagene CIS TGFb reporter, mRNA transcription; actives raise or lower the signal. The essentials:
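Bidirectional fitting relative to DMSO gave the endpoint. Underlying data: reporter mRNA from HepG2 cells carrying transiently transfected cis-regulated reporter constructs, harvested 24 h after dosing and analyzed by RT-PCR and capillary electrophoresis.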

Experiment [2] is described as follows: ATG_VDRE_CIS: Attagene CIS-FACTORIAL HepG2 Assay for human Vitamin D Receptor Element (VDRE) (AID 2282968; active = hit-call score of the fitted dose curve at least 0.9, where 1 is the maximum; inactive = score below 0.9). The settings on record: HepG2 VDRE cis-reporter transcription, actives raise or lower the signal. In outline:
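Transfected HepG2 reporter cells, chemical treatment 24 h. RNA isolated, cDNA amplified with reporter-specific primers, products analysed by capillary electrophoresis. Endpoint fitted in both directions versus DMSO.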

For experiment [3], the target named is Estrogen receptor (Homo sapiens) (UniProt P03372). The experiment can be described thus: ATG_ERa_TRANS: Attagene TRANS-FACTORIAL HepG2 Assay for human Estrogen Receptor alpha (ERa) (AID 2282970). The settings on record: HepG2 Attagene TRANS ERa GAL4 reporter, mRNA. The essentials:
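Reporter transcripts were measured 24 h after dosing by RT-PCR with fluorescent primer extension and capillary electrophoresis. The system is transiently transfected HepG2 expressing exogenous NR-Gal4 chimeras driving GAL4-UAS reporters; DMSO is the baseline.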

In experiment [4] the target is X-box-binding protein 1 (Homo sapiens) (UniProt P17861). The experiment can be described thus: ATG_Xbp1_CIS: Attagene CIS-FACTORIAL HepG2 Assay for human X-box Binding Protein 1 (XBP1) (AID 2282972; active = hit-call score of the fitted dose curve at least 0.9, where 1 is the maximum; inactive = score below 0.9). The settings on record: HepG2 XBP1 cis-element reporter, Attagene multiplex; actives raise or lower the signal. In outline: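 Human hepatoma HepG2, cis-element reporter system, 24 h treatment; mRNA quantified by RT-PCR/CE fluorescence; fit relative to DMSO.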

For experiment [5], the target named is Androgen receptor (Homo sapiens) (UniProt P10275). Kind of experiment: ATG_AR_TRANS: Attagene TRANS-FACTORIAL HepG2 Assay for human Androgen Receptor (AR) (AID 2282973). The settings on record: HepG2 Attagene TRANS-FACTORIAL AR reporter transcription. The essentials: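 Transcriptional activity of an exogenous AR–Gal4 fusion read as GAL4-UAS reporter transcript levels in transfected human HepG2 cells after 24 h dosing. Detection via RT-PCR, 6-FAM labelling, HpaI digest and capillary electrophoresis; increase over DMSO baseline.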

The nature of experiment [6]: ATG_GAL4_TRANS: Attagene TRANS-FACTORIAL HepG2 Assay for GAL4 (Internal Marker) (AID 2282976). To be noted: HepG2 Attagene TRANS GAL4 internal marker reporter. The essentials: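 In transfected human HepG2 liver cells dosed 24 h, GAL4 reporter mRNA serves as a baseline marker. Detection by RT-PCR with fluorescent capillary electrophoresis, activity fitted upward relative to DMSO.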

For experiment [7], the target named is Bile acid receptor (Homo sapiens) (UniProt Q96RI1). The experiment can be described thus: ATG_FXR_TRANS: Attagene TRANS-FACTORIAL HepG2 Assay for Farnesoid X Receptor (FXR) (AID 2282979).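 Also: hits raise reporter mRNA above DMSO so AC50 marks FXR activation.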 The settings on record: HepG2 Attagene TRANS FXR-GAL4 reporter transcription. The essentials:
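Reporter transcripts from transfected HepG2 cells were measured 24 h after dosing, using RT-PCR with capillary electrophoresis of 6-FAM-labelled fragments. The read-out reflects activity of exogenous FXR-Gal4 chimera on GAL4-UAS units, with induction relative to DMSO.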

The target of experiment [8] is Hepatocyte nuclear factor 4-alpha (Homo sapiens) (UniProt P41235). The experiment can be described thus: ATG_HNF4a_TRANS: Attagene TRANS-FACTORIAL HepG2 Assay for human Hepatocyte Nuclear Factor 4 alpha (HNF4a) (AID 2282982). To be noted: HepG2 HNF4a transactivation reporter, mRNA readout. The essentials:
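Using HepG2 liver cells transfected with GAL4-UAS reporter units, chemical-induced mRNA increases were assessed after 24 hours. Fluorescent RT-PCR fragments were separated by capillary electrophoresis and compared with DMSO negative controls.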

A short description of experiment [9]: ATG_M_06_TRANS: Attagene TRANS-FACTORIAL HepG2 Assay for M06 Transcription Factor (Internal Marker) (AID 2282983). To be noted: HepG2 Attagene TRANS M06 internal marker reporter. The essentials:
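Background-control reporter readout: after 24 h chemical exposure of transiently transfected HepG2 (GAL4-UAS reporter units), mRNA quantified by RT-PCR with fluorescent labeling and capillary electrophoresis. Gain-of-signal fitting against DMSO baseline.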

Experiment [10] can be described thus: ATG_M_32_TRANS: Attagene TRANS-FACTORIAL HepG2 Assay for M32 Transcription Factor (Internal Marker) (AID 2282984).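 Also: transcript level of a background control reporter unit measured by RT-PCR and capillary electrophoresis.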 The settings on record: HepG2 Attagene TRANS M32 internal marker reporter. In outline: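 Fluorescence-detected mRNA induction, HepG2 liver cells, 24 h after dosing. Multiple GAL4-UAS reporter units introduced by transient transfection; background-control endpoint analysed for gain of signal against DMSO.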

Experiment [11] has as its target Nuclear receptor subfamily 4 group A member 2 (Homo sapiens) (UniProt P43354). The experiment can be described thus: ATG_NURR1_TRANS: Attagene TRANS-FACTORIAL HepG2 Assay for human Nuclear Receptor Related Protein 1 (NURR1) (AID 2282985). To be noted: HepG2 Attagene TRANS reporter, mRNA readout. The essentials: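 Chimeric NR-Gal4 proteins were expressed in human HepG2 cells bearing GAL4-UAS reporter units, and induced reporter mRNA was quantified 24 h post-dosing by RT-PCR and capillary electrophoresis.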

Experiment [12] has as its target Transcriptional activator Myb (Homo sapiens) (UniProt P10242). The experiment can be described thus: ATG_Myb_CIS: Attagene CIS-FACTORIAL HepG2 Assay for human Myeloblastosis (Myb) Proto-Oncogene Transcription Factor (AID 2282986; active = hit-call score of the fitted dose curve at least 0.9, where 1 is the maximum; inactive = score below 0.9). The settings on record: HepG2 Attagene CIS-FACTORIAL Myb reporter transcription; actives raise or lower the signal. In outline: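 HepG2, transient MRTU transfection (cis-element promoters, endogenous TF activity), 24 h compound exposure. Readout: reporter mRNA via RT-PCR, 6-FAM labeling, HpaI digest, capillary electrophoresis. Gain/loss fit vs DMSO.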

The target of experiment [13] is Nuclear respiratory factor 1 (Homo sapiens) (UniProt Q16656). Kind of experiment: ATG_NRF1_CIS: Attagene CIS-FACTORIAL HepG2 Assay for human Nuclear Respiratory Factor 1 (NRF1) Orphan Gene (AID 2282987; active = hit-call score of the fitted dose curve at least 0.9, where 1 is the maximum; inactive = score below 0.9). The settings on record: HepG2 NRF1 cis-element reporter, Attagene multiplex; actives raise or lower the signal. The essentials: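 Endogenous NRF1-driven reporter transcription measured in transiently transfected human HepG2 liver cells. Readout: reporter mRNA by RT-PCR and capillary electrophoresis with fluorescence detection, 24 h post-dosing. Gain or loss of signal fitted relative to DMSO baseline.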

Experiment [14] concerns the target Steroid hormone receptor ERR1 (Homo sapiens) (UniProt P11474). Kind of experiment: ATG_ERRa_TRANS: Attagene TRANS-FACTORIAL HepG2 Assay for human Estrogen-Related Receptor alpha (ERRa) (AID 2282971). The settings on record: HepG2 Attagene TRANS reporter, ERRa transactivation. In outline:
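Reporter transcripts from ERRa-Gal4 chimera activity measured in transiently transfected human HepG2 cells 24 hours after dosing, using RT-PCR with 6-FAM primer extension, HpaI digestion and capillary electrophoresis; DMSO is baseline.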

Experiment [15] can be described thus: ATG_M_19_TRANS: Attagene TRANS-FACTORIAL HepG2 Assay for M19 Transcription Factor (Internal Marker) (AID 2282974). To be noted: HepG2 Attagene TRANS-FACTORIAL M19 internal marker reporter. In outline:
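24 h chemical exposure of transiently transfected HepG2 (MRTU library). RNA → oligo(dT) RT → PCR → 6-FAM labelling → HpaI cut → CE fluorescence. Positive-direction fit vs DMSO baseline; background internal-marker readout.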

For experiment [16], the target named is Glucocorticoid receptor (Homo sapiens) (UniProt P04150). The experiment can be described thus: ATG_GR_TRANS: Attagene TRANS-FACTORIAL HepG2 Assay for human Glucocorticoid Receptor (GR) (AID 2282978).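 Also: activators score as hits since higher reporter transcript over DMSO is fitted.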 To be noted: HepG2 Attagene TRANS GR reporter, mRNA transcription. In outline: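 Transient MRTU transfection of HepG2 (GAL4-UAS reporters, exogenous NR-GAL4 chimeras), 24 h dosing. Readout: reporter transcript via RT-PCR + capillary electrophoresis fluorescence. Positive direction vs DMSO baseline.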

Experiment [17] concerns the target Oxysterols receptor LXR-alpha (Homo sapiens) (UniProt Q13133). The experiment can be described thus: ATG_LXRa_TRANS: Attagene TRANS-FACTORIAL HepG2 Assay for human Liver X Receptor alpha (LXRa) (AID 2282980). The settings on record: HepG2 Attagene TRANS reporter, LXRa transactivation. The essentials:
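Chemical-induced reporter mRNA measured by RT-PCR with fluorescent labelling and capillary electrophoresis after 24 h dosing of transiently transfected HepG2 cells expressing exogenous NR-Gal4 chimeras; increases scored against DMSO baseline.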

Experiment [18] concerns the target Estrogen-related receptor gamma (Homo sapiens) (UniProt P62508). Kind of experiment: ATG_ERRg_TRANS: Attagene TRANS-FACTORIAL HepG2 Assay for human Estrogen-Related Receptor gamma (ERRg) (AID 2282977).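 Also: hits increase reporter signal over DMSO so potencies reflect activators.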 The settings on record: HepG2 Attagene TRANS reporter, ERRg transactivation. The essentials:
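Exogenous NR-Gal4 chimera activity was assessed in HepG2 cells bearing transfected GAL4-UAS reporters. After 24 h dosing, total RNA underwent RT-PCR, fluorescent primer extension and HpaI digestion before capillary electrophoresis, with gain of signal scored against DMSO.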

The AC50 is the midpoint of the concentration-response curve, whichever way the signal moves.

Chain of Bile acid receptor (Homo sapiens) (Q96RI1 whole entry, looked up, the tested form may be a part): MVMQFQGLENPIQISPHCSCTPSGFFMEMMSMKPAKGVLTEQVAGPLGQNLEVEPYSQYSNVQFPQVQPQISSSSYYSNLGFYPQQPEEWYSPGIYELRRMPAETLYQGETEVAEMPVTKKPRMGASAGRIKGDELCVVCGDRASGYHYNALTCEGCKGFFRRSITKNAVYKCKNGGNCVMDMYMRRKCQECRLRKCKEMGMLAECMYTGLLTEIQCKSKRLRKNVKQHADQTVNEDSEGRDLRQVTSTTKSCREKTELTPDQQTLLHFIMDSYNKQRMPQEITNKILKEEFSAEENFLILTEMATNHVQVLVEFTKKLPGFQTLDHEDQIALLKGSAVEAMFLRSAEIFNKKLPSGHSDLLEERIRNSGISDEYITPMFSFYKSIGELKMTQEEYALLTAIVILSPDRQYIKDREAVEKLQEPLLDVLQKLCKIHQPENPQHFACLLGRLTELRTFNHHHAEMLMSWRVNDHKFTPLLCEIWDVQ
Chain of Oxysterols receptor LXR-alpha (Homo sapiens) (Q13133 whole entry, looked up, the tested form may be a part): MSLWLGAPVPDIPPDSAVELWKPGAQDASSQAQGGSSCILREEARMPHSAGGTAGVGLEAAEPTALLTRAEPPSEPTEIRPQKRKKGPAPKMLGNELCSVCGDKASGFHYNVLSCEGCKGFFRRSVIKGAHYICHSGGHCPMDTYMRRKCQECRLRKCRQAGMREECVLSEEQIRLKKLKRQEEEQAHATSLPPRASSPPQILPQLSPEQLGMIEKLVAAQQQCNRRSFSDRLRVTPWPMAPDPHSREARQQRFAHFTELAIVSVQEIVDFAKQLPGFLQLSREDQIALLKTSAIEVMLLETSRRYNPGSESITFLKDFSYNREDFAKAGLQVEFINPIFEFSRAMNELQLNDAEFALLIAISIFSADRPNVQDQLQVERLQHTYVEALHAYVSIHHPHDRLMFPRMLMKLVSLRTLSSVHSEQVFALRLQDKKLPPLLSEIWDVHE
Chain of Nuclear respiratory factor 1 (Homo sapiens) (Q16656 whole entry, looked up): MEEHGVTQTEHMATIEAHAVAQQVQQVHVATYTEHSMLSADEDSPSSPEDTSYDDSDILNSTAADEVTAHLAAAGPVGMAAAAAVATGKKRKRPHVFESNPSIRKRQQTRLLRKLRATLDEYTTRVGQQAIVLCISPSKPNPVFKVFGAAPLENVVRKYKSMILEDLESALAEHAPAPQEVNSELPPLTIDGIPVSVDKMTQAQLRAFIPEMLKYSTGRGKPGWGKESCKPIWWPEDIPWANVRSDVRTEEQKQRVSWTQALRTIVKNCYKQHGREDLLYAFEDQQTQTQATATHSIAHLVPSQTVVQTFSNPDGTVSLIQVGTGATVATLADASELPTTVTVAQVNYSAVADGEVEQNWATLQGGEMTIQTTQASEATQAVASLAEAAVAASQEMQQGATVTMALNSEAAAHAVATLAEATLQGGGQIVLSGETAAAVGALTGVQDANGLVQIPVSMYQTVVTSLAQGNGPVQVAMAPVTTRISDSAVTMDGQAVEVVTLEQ
Chain of Nuclear receptor subfamily 4 group A member 2 (Homo sapiens) (P43354 whole entry, looked up, the tested form may be a part): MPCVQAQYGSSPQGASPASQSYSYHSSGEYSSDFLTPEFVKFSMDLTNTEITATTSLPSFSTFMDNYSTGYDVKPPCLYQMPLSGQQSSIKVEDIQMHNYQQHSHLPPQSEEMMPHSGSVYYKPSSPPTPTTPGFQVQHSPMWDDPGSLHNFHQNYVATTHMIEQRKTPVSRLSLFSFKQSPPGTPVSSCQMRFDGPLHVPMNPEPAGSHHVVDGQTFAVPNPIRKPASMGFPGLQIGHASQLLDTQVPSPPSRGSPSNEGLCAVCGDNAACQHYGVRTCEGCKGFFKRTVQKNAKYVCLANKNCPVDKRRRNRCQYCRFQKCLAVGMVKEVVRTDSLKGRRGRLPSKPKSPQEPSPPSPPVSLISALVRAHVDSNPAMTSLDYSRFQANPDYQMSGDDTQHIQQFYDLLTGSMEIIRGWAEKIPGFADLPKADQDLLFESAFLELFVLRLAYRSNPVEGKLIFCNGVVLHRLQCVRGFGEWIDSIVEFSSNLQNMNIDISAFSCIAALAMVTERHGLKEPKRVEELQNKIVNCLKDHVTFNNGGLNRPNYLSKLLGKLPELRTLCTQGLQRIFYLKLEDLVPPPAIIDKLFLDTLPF
Chain of Transcriptional activator Myb (Homo sapiens) (P10242 whole entry, looked up): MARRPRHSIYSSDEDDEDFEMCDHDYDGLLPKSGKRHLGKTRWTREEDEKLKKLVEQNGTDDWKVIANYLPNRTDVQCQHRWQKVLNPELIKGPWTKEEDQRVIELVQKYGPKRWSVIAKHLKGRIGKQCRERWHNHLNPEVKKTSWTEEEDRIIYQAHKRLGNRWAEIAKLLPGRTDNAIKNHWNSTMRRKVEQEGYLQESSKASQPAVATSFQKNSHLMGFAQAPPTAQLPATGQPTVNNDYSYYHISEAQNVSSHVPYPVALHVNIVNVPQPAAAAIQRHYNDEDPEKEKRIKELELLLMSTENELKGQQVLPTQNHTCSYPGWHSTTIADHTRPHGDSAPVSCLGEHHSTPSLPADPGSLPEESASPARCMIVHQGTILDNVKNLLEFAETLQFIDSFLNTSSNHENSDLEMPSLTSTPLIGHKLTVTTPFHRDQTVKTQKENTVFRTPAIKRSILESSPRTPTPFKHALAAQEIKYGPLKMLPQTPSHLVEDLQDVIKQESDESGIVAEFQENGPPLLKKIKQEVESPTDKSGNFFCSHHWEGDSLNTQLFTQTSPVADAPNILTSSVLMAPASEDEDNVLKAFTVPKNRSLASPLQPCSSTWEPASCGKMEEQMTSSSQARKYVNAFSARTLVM
Chain of X-box-binding protein 1 (Homo sapiens) (P17861 whole entry, looked up): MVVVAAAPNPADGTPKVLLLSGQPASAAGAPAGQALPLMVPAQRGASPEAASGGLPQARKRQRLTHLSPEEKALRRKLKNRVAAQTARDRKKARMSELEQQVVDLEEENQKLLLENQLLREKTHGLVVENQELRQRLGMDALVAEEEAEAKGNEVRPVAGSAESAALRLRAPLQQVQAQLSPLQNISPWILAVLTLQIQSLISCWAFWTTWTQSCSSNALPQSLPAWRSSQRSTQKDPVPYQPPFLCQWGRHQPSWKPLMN
Chain of Estrogen receptor (Homo sapiens) (P03372 whole entry, looked up, the tested form may be a part): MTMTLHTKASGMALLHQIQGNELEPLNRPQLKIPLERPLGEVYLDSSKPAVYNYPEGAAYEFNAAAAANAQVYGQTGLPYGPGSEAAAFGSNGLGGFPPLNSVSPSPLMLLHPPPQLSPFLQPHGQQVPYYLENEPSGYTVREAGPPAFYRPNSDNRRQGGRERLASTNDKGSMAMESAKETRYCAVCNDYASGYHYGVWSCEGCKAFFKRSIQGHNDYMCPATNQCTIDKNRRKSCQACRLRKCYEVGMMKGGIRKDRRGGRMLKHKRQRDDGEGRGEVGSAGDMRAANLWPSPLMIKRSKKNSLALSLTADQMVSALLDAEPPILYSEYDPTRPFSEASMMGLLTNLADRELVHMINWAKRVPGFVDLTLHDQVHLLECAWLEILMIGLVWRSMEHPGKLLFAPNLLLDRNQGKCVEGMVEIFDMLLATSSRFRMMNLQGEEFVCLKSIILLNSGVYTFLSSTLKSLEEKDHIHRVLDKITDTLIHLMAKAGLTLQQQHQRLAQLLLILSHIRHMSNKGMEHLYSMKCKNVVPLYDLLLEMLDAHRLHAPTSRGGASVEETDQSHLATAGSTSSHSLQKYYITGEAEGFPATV
Chain of Glucocorticoid receptor (Homo sapiens) (P04150 whole entry, looked up, the tested form may be a part): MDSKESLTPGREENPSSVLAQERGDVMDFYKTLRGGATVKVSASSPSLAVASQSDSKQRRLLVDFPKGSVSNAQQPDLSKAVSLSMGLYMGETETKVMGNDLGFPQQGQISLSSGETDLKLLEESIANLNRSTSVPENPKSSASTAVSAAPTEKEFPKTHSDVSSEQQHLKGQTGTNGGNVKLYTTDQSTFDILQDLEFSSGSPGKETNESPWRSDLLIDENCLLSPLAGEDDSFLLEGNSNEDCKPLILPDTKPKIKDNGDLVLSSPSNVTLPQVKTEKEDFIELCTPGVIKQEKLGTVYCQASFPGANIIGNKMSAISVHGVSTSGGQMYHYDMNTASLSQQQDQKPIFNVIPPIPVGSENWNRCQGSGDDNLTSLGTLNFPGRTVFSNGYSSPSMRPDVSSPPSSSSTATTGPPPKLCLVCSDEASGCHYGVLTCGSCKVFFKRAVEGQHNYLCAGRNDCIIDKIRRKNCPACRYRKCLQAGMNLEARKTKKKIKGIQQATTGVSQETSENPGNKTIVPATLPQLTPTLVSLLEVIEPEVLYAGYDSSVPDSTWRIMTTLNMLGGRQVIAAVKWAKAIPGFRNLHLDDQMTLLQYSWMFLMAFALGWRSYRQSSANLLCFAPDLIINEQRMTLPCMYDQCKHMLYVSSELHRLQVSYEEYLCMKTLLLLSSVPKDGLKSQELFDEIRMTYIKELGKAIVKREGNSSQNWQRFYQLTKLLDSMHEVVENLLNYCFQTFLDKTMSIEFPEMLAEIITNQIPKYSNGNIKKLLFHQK
Chain of Estrogen-related receptor gamma (Homo sapiens) (P62508 whole entry, looked up, the tested form may be a part): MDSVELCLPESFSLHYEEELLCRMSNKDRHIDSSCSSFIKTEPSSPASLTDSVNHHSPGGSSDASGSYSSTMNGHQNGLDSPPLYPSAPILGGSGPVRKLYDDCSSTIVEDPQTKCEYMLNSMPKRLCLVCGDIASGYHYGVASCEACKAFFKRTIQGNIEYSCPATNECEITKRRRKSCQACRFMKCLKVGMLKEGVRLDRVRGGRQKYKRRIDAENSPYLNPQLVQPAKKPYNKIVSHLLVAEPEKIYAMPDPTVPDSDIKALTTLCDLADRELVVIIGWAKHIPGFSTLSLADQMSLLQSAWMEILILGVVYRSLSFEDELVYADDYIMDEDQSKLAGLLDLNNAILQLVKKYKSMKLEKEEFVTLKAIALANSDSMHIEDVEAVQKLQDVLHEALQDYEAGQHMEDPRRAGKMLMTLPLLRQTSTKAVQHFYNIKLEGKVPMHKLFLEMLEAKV

Take `O=NN1CCCCCC1`: the result in experiment [1], in [2], in [3], in [4], in [5] and in [6] was inactive. Also, the call in [7], in [8], in [9], in experiment [10], in experiment [11] and in experiment [12] was inactive. Also, the result in experiment [13] was inactive.
Turning to `C[C@]12CC[C@@H](O)C[C@@H]1CC[C@@H]1[C@@H]2CC[C@]2(C)C(=O)CC[C@@H]12`, the call in [1], in experiment [2], in experiment [14], in [4], in experiment [15] and in experiment [6] was inactive. The outcome in experiment [16], in [17], in experiment [12] and in [13] was inactive.
As for `O=S(=O)(C(Cl)(Cl)Cl)C(Cl)(Cl)Cl`, the compound was called inactive in [1], in [3], in [15], in experiment [6], in experiment [7] and in experiment [17]. In addition, the result in [9], in experiment [10], in experiment [11], in experiment [12] and in experiment [13] was inactive. Besides, the half-maximal activity concentration (AC50) in [2] was 16.7 µM (active); in experiment [4] it was 15.4 µM (active).
On to `O=C/C(Cl)=C(/Cl)C(=O)O`, for which the AC50 is 43.7 µM (active) in experiment [1], 74.3 µM (active) in experiment [2] and 156 µM (active) in experiment [3]. Moreover, the outcome in [4], in experiment [18], in experiment [7], in experiment [17], in experiment [9] and in experiment [10] was inactive. The result in [11], in experiment [12] and in experiment [13] was inactive.
As for `CCCCCCCCCCCCCl`, the outcome in experiment [1], in experiment [2], in experiment [3], in experiment [4], in experiment [15] and in experiment [17] was inactive. Moreover, the result in experiment [10], in experiment [12] and in experiment [13] was inactive.
As to `Nc1nc(=S)[nH][nH]1`, the result in experiment [1], in [2], in [3], in experiment [4], in experiment [15] and in experiment [6] was inactive. Moreover, the compound was classed as inactive in [17], in [12] and in experiment [13].
